An excerpt weighted towards active compounds, which were near 5.5% of everything screened.
RORg inh: blocks mouse ROR gamma transcriptional activity; P51450; Drosophila S2 Gal4-RORgamma UAS-luciferase reporter, 20 h; Potency, µM (highest dose often 53.6 µM), most hits filed as inhibitors; 5.4% of 310,000 active; AID 2551; also: nearly all actives have a fitted effect of over 60% in size
Target sequence (P51450 whole entry, looked up, the tested form may be a part): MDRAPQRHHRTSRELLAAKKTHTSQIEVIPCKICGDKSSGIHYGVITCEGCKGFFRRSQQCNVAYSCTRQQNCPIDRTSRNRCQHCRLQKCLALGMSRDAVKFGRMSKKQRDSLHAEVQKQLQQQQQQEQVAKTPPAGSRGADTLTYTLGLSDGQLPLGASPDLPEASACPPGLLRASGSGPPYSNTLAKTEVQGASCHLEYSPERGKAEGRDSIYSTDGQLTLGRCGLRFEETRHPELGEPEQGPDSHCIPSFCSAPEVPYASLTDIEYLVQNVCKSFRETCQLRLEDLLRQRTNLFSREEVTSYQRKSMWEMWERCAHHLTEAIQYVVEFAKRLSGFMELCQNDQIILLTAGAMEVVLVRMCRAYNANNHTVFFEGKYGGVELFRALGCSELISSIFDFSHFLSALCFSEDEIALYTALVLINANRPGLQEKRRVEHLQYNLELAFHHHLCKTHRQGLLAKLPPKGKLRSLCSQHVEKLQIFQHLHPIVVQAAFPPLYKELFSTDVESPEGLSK
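Compounds are pin-transferred onto Drosophila Schneider cells expressing a copper-inducible Gal4–ROR gamma transactivation domain fusion. After 1 hr, copper sulfate is added to 700 uM final; luciferase is read 20 hr later.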
VP16 counter: Gal4-VP16 reporter inhibition counter-screen | Drosophila S2 Gal4-VP16 UAS-luciferase, luminescence, 20 h | AID 2546 | 3.5% of 310,000 active | Potency, µM (top dose mostly 53.6 µM), hits mostly inhibitors;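 also: Gal4-VP16 expression switched on by copper sulfate through the metallothionein promoter; nearly all actives have a fitted effect of over 50% in size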
uPA surface inh: blocks generation of uPA at the cell surface; cell surface uPA generation assay, qHTS; Potency, µM (highest dose often 38.3 µM), actives largely listed as inhibitors; 0.31% of 330,000 active; AID 540303; active = well fitted inhibition curve with a large enough effect; inconclusive = small, poorly fitted or top-dose-only effect; inactive = no such curve, though single readings can be large or run the other way; tested in mouse RAW 264.7 cells; also: nearly all actives have a fitted effect of over 55% in size
BCR signal inh: inhibitors of chronic active B-cell receptor signaling; ABC-DLBCL IkBa-CBG/CBR reporter, luminescence ratio, 4 h; Potency, µM (titrated, usually from 46.1 µM), hits mostly inhibitors; 0.05% of 340,000 active; AID 493014; active = well fitted inhibition curve with a large enough effect in the signal ratio, with a control signal flat, not every such curve was filed as active; inconclusive = small, poorly fitted or top-dose-only effect, or effect the other way, or a change in a side signal; the % refers to the signal ratio
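TMD8 human ABC-DLBCL cells with doxycycline-inducible IκBα–green luciferase fusion and unfused red luciferase, in 0.5% FBS medium; compounds up to 46 uM, 4 h at 37C. Green/red luminescence ratio, filter-overlap corrected, fitted to concentration-response curves.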
Integrin act MD: activators of alpha7 integrin expression for muscular dystrophy. alpha7betagal myoblasts, beta-gal FDG fluorescence, 48 h. Potency, µM (doses to about 38.3 µM), most hits filed as activators. 0.064% of 350,000 active; also: nearly all actives have a fitted effect of over 60% in size
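Alpha7betagal+/- myoblasts (passage 13) were plated 16-24 hr, then exposed to compounds (1:260 dilution of DMSO stock) for 48 hours at 37C. After MPER lysis, β-galactosidase reporter activity was read as FDG fluorescence (ex 480/em 540) after 30 minutes.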
Mito fusion act: blocks mitochondrial division or promotes mitochondrial fusion; AID 485298; 0.23% of 320,000 active; Potency, µM (highest dose often 46.1 µM), most hits filed as activators; S. cerevisiae fusion-defective mutant growth rescue, CellTiterGlo 48 h; also: nearly all actives have a fitted effect of over 45% in size
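Compounds are tested for their ability to restore growth of mitochondrial fusion-defective yeast strains at non-permissive 37C in YPEG medium over 48 hours. Viability is quantified by luciferase luminescence.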
Hits are given with their value; – = inactive; ? = inconclusive; · = no result given; [ ] = dose if it differs, or a comment. Unless noted, calls follow the shape of the dose curve; as a rule, active = well fitted curve in the direction sought with a large enough effect; inconclusive = small, poorly fitted or top-dose-only effect, or another doubt; inactive = no such curve, though single readings can be large; an effect the other way counts as inactive or inconclusive.

SMILES | RORg inh | VP16 counter | uPA surface inh | BCR signal inh | Integrin act MD | Mito fusion act
COc1ccc(S(=O)(=O)n2nc(-c3cc(OC)c(OC)c(OC)c3)cc2N)cc1OC | ? | – | – | ? | – | –
CCCOc1ccc(/C=C/C(=O)Nc2ccc([N+](=O)[O-])cc2)cc1 | ? | – | – | – | – | –
O=C(COc1ccccc1)Nc1cccc(-c2nnc(-c3ccccc3)o2)c1 | – | ? | – | – | – | ?
CCOC(=O)N1CCC(=NNc2ncc(C(F)(F)F)cc2Cl)CC1 | 7.08µM | ? | – | – | – | –
CC(=O)Nc1ccc(C(=O)Nc2nc(-c3ccccn3)cs2)cc1 | 7.94µM | – | – | – | – | –
CC1=C(C(=O)NCc2ccc(Cl)cc2)C2(CCCCC2)OC1=O | · | · | · | – | · | ·
CC(C)c1cc(CNC(=O)C2CCC(=O)N(Cc3ccccc3F)C2)on1 (centres undefined) | – | – | – | – | – | –
COc1cc(NC(=S)NCc2cccnc2)c(OC)cc1Cl | – | – | – | – | – | –
COc1ccc(Cl)cc1NC(=O)c1nnn(CC(=O)Nc2ccc(C)c(C)c2)c1N | – | – | – | – | – | –
O=C1CC(N2CCCN(C3CC(=O)N(c4ccc(F)cc4)C3=O)CC2)C(=O)N1c1ccc(F)cc1 (centres undefined) | 18µM | ? | – | – | – | –
Cc1ccc(S(=O)(=O)CNC(=S)c2cccc(C)c2)cc1 | 13µM | ? | · | 18µM | – | –
O=C(CC(=O)c1ccccc1O)c1ccc(F)cc1 | 14µM | ? | – | ? | – | –
Cc1cccc(C)c1 | – | – | · | · | · | ·
Cc1ccc(C)c(-c2csc(N/N=C/c3ccco3)n2)c1 | 16µM | – | – | – | – | –
CCn1c(-c2csc3ccccc23)n[nH]c1=S | 6.3µM | 6.3µM | – | ? | – | –
CC(=O)c1ccc(N2CCN(c3ncnc4c3cnn4-c3cc(Cl)ccc3C)CC2)cc1 | · | · | · | – | · | ·
COc1cc(C(=O)Nc2nc3ccccc3[nH]2)cc(OC)c1OC | 10µM | 10µM | · | ? | – | –
NS(=O)(=O)c1ccc(CCNC(=O)c2cccc3ccccc23)cc1 | – | – | – | – | – | –
O=C(NNC(=O)c1cc(Br)c(Br)s1)c1ccncc1 | · | · | – | ? | – | –
C[C@@H]1[C@H]2[C@@H]3CC[C@@H](C3)[C@H]2CN[C@H]1c1cn(Cc2ccccc2)c2ccccc12 | · | · | – | – | – | ·
C=CCNC(=O)N1CCCC(N2CCN(c3ccccc3OC)CC2)C1 (centres undefined) | – | – | – | – | – | –
COc1ccccc1NC(=S)N(Cc1ccco1)Cc1cc2cc(C)c(C)cc2[nH]c1=O | – | ? | 3.98µM | – | – | –
Fc1ccc2c(c1)c1n[nH]c(=S)nc1n2CCc1ccccc1 | 1.4µM | 2.8µM | – | – | – | –
Cc1c(Cl)ccc(S(=O)(=O)N2CCN=C2c2ccccc2)c1Cl | – | – | – | – | – | –
NC(=O)c1c(NC(=S)Nc2ccccc2)sc2c1CCCC2 | – | ? | – | ? | – | –
SMILES | RORg inh | VP16 counter | uPA surface inh | BCR signal inh | Integrin act MD | Mito fusion act
O=C(Cc1ccccc1)Nc1nnc(-c2ccco2)o1 | 2.82µM | 10µM | – | – | – | –
CC(=O)c1c(N2CCOCC2)[nH]c(-c2ccccc2)nc1=S | 1.12µM | 5.01µM | – | ? | – | ·
O=C(/C=C/Nc1ccc(F)cc1F)c1ccco1 | 7.94µM | 7.08µM | – | ? | – | –
Oc1ccc(CNc2ccc(F)cc2)c2cccnc12 | 11.2µM | ? | – | – | – | –
O=C(NN=Cc1c(O)ccc2ccccc12)c1ccncc1 | · | · | – | · | – | ·
CCN(CC)CCNc1ncnc2c1sc1nc(N3CCCC3)c3c(c12)CC(C)(C)OC3 | 11µM | ? | – | ? | – | –
CC(C)c1ccc(NC(=S)Nc2cccc3ccccc23)cc1 | 3.5µM | 7.1µM | – | – | – | –
CCCCCCC=O | – | – | · | · | · | ·
C[C@H](CCC(=O)O)[C@H]1CC[C@H]2[C@H]3C(C[C@H](O)[C@]12C)[C@@]1(C)CC[C@@H](O)C[C@H]1C[C@H]3O (some centres undefined) | – | – | · | · | · | ·
CCOc1cccc2sc(N3CCN(C(=O)c4ccc5c(c4)CCCC5)CC3)nc12 | · | · | · | – | · | ·
Cc1noc(C)c1C(=O)Nc1nc(C23CC4CC(CC(C4)C2)C3)cs1 | ? | 22.4µM | · | ? | ? | –
Clc1ccccn1 | – | – | – | – | · | –
CCC/C=C(\CCC)C(NC(=O)c1ccc(C(F)(F)F)cc1)c1ccc(C(F)(F)F)cc1 (centres undefined) | – | – | · | · | · | ·
O=C(/C=C/NNC(=O)c1ccccc1)c1ccccc1 | 7.9µM | ? | – | ? | – | –
O[C@@H]1CO[C@H]2[C@@H]1OC[C@@H]2O | – | – | · | · | · | ·
COc1ccc(NC(=S)NCc2cccn2C)cc1 | – | – | – | – | – | –
Cn1c(=O)c2c(ncn2Cc2ccc(Cl)cc2)n(C)c1=O | ? | – | – | – | – | –
O=C(N/N=C/c1c[nH]c2ccccc12)c1cc(Cl)ccc1O | 5.01µM | 6.31µM | – | ? | ? | –
CC(=O)c1sc(NC(=O)c2cc(-c3ccccc3)nn2-c2ccccc2)nc1C | –[10 µM] | ? | – | – | – | –
C/C(=N\Nc1nc2ccccc2s1)c1cccs1 | 0.71µM | 3.5µM | – | ? | – | –
CC(NC(=S)NCc1ccc(F)cc1)C12CC3CC(CC(C3)C1)C2 (centres undefined) | 1.78µM | 5.01µM | – | – | – | –
O=C(N/N=C/C=C/c1ccco1)c1ccncc1 | 10µM | ? | – | ? | – | –
O=C(N/N=C/c1ccc(Br)s1)c1cccnc1 | 1.3µM | 16µM | – | ? | – | –
CC[C@H](C)[C@H](NC(=O)[C@H](CCC(=O)O)NC(=O)CNC(=O)[C@@H](NC(=O)[C@H](CCC(=O)O)NC(=O)[C@H](CCC(=O)O)NC(=O)[C@H](CC(C)C)NC(=O)CNC(=O)[C@@H]1CCCN1C(=O)[C@H](CCC(=O)O)NC(=O)[C@@H](N)[C@@H](C)O)C(C)C)C(=O)N[C@@H](CCC(=O)O)C(=O)N[C@@H](CCC(N)=O)C(=O)N[C@@H](CCCCN)C(=O)N[C@@H](CCC(N)=O)C(=O)N[C@@H](CC(C)C)C(=O)N[C@@H](CCC(N)=O)C(=O)O | – | – | · | · | · | ·
Cc1cccc(NC(=S)N2CCN(S(=O)(=O)c3cccc(F)c3)CC2)c1 | 11.2µM | – | – | – | – | –
COc1ccc(-c2nc3cnc(OCc4ccccc4)nc3n(CCC#N)c2=O)cc1 | – | – | · | · | · | ·

Screening data: PubChem, National Center for Advancing Translational Sciences (NCATS)
